In PubChem BioAssay AID1159580 (chemical genetic matrix, 2015):
Out of some 5,500 compounds screened, about 2,000 (36%) were called active. About 18% were inconclusive and are not listed. No stated cut-off is given here; in the data, active means normalized growth mostly below about 0.91 (no sharp cut-off); inconclusive means no clear call, values can overlap the other calls; inactive means mostly above about 0.92. This is one part of the list.

Test: chemical genetic growth profiling, strain panel (AID 1159580);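 further: tested at 20 µM; growth read once vehicle control cultures reached saturation at 30 °C; 1 = growth at the plate median or of vehicle wells; lower values mean less growth of the strain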
Details: growth OD
[1] = S. cerevisiae deletion strains, locus YAL013W, strain DEP1, active compounds read low
[2] = S. cerevisiae deletion strains, locus YBR229C, strain ROT2, active compounds read low
[3] = S. cerevisiae deletion strains, locus YDL101C, strain DUN1, active compounds read low
[4] = S. cerevisiae deletion strains, locus YDR150W, strain NUM1, active compounds read low
[5] = S. cerevisiae deletion strains, locus YEL061C, strain CIN8, active compounds read low
[6] = S. cerevisiae deletion strains, locus YGR078C, strain PAC10, active compounds read low
[7] = S. cerevisiae deletion strains, locus YHR030C, strain SLT2, active compounds read low
[8] = S. cerevisiae deletion strains, locus YHR087W, strain rtc3, active compounds read low
[9] = S. cerevisiae deletion strains, locus YJR043C, strain POL32, active compounds read low
[10] = S. cerevisiae deletion strains, locus YJR075W, strain HOC1, active compounds read low
[11] = S. cerevisiae deletion strains, locus YLR039C, strain RIC1, active compounds read low
[12] = S. cerevisiae deletion strains, locus YLR058C, strain SHM2 (second series), active compounds read low
[13] = S. cerevisiae deletion strains, locus YLR085C, strain ARP6, active compounds read low
[14] = S. cerevisiae deletion strains, locus YLR262C, strain YPT6, active compounds read low
[15] = S. cerevisiae deletion strains, locus YML094W, strain GIM5, active compounds read low
[16] = S. cerevisiae deletion strains, locus YMR219W, strain ESC1, active compounds read low
[17] = S. cerevisiae deletion strains, locus YMR263W, strain SAP30, active compounds read low
[18] = S. cerevisiae deletion strains, locus YNL153C, strain GIM3, active compounds read low
[19] = S. cerevisiae deletion strains, locus YNL298W, strain CLA4 (second series), active compounds read low
[20] = S. cerevisiae deletion strains, locus YNL322C, strain KRE1, active compounds read low
[21] = S. cerevisiae deletion strains, locus YNR030W, strain Alg12, active compounds read low
[22] = S. cerevisiae deletion strains, locus YPL055C, strain LGE1, active compounds read low
[23] = S. cerevisiae deletion strains, locus YPL241C, strain CIN2, active compounds read low
[24] = S. cerevisiae deletion strains, locus YPR135W, strain CTF4, active compounds read low

Measured: normalized growth

Cc1ccc(NC(=S)NNC(C)(C)C)cc1
inactive: [1] 0.991 | [2] 0.963 | S. cerevisiae deletion strains, locus YCL061C, strain MRC1, active compounds read low 0.972 | [3] 0.971 | [4] 0.898 | [6] 0.997 | [7] 0.721 | [8] 1.01 | [9] 0.99 | [10] 1.06 | [12] 1 | [16] 1.01 | [17] 1.03 | S. cerevisiae deletion strains, locus YNL128W, strain TEP1, active compounds read low 0.94 | [18] 0.955 | [20] 1.02 | [22] 0.894 | [23] 0.913
active: [5] 0.838 | [11] 0.654 | [13] 0.488 | [14] 0.795 | [15] 0.827 | [19] 0.675 | [21] 0.787 | S. cerevisiae deletion strains, locus YOL006C, strain TOP1, active compounds read low 0.193 | [24] 0.646

O=C(Oc1ccc(C(F)(F)F)cc1[N+](=O)[O-])c1c(F)cccc1F
active: [1] 0.185 | [2] 0.178 | [3] 0.316 | [4] 0.25 | [5] 0.235 | [6] 0.172 | S. cerevisiae deletion strains, locus YGR229C, strain SMI1, active compounds read low 0.927 | [7] 0.16 | [8] 0.133 | S. cerevisiae deletion strains, locus YJL187C, strain SWE1, active compounds read low 0.141 | [9] 0.424 | [10] 0.101 | S. cerevisiae deletion strains, locus YKL190W, strain CNB1, active compounds read low 0.218 | [11] 0.286 | [12] 0.15 | [13] 0.122 | [14] 0.316 | [15] 0.4 | [16] 0.14 | [17] 0.169 | S. cerevisiae deletion strains, locus YMR307W, strain GAS1, active compounds read low 0.213 | [18] 0.227 | [19] 0.23 | [20] 0.577 | [21] 0.559 | [22] 0.171 | [23] 0.685 | [24] 0.269 | S. cerevisiae strains, strain wild type, active compounds read low 0.515
